Source: PubChem BioAssay (National Center for Advancing Translational Sciences (NCATS))
The list is not random: actives were taken first. Their share in the collection is about 2.5%.
Cruzain inh noDet: qHTS Assay for Promiscuous and Specific Inhibitors of Cruzain (without detergent) | Cruzipain (Trypanosoma cruzi), P25779 | purified cruzain, Z-FR-AMC fluorescence, no detergent | Potency, µM, for the others: max response, negative = inhibition, actives largely listed as inhibitors | 200,000 tested, 2.3% active | AID 1476, 2009;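 also: plate controls were enzyme without inhibitor for no effect and buffer without enzyme for full effect; nearly all actives have a fitted effect of over 40% in size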
Target sequence (P25779 123-467 limits assumed): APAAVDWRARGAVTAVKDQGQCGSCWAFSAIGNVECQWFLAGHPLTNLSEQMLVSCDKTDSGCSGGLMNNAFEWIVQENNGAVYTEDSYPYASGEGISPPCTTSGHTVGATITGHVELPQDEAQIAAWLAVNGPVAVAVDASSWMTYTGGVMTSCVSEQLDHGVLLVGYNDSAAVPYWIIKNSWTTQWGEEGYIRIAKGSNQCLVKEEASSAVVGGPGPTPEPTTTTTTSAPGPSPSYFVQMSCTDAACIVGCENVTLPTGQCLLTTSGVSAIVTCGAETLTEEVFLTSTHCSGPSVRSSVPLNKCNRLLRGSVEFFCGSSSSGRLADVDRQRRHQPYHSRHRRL
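Purified cruzain at 1.5 nM, pre-incubated 15 min with compound at room temperature in 100 mM sodium acetate pH 5.5, 5 mM DTT, 0.00005% Triton X-100. Reaction started with 2 uM Z-FR-AMC; AMC fluorescence increase over 60 s gives rate.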
Cruzain Triton: qHTS Assay for Promiscuous and Specific Inhibitors of Cruzain (with detergent); 200,000 tested, 0.43% active; Cruzipain (Trypanosoma cruzi), P25779; purified cruzain, Z-FR-AMC fluorescence, 0.01% Triton; AID 1478, 2009; Potency, µM, for inactives: max response, negative = inhibition, actives largely listed as inhibitors;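 also: plate controls were neutral wells for no effect and buffer without enzyme for full effect; nearly all actives have a fitted effect of over 40% in size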
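Cysteine protease activity tested under reducing, mildly acidic conditions (100 mM sodium acetate pH 5.5, 5 mM DTT) plus 0.01% Triton X-100. Cruzain 1.5 nM; substrate Z-FR-AMC 2 uM; 15 min compound preincubation at room temperature.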
The depositor's hits bear a star; ? = inconclusive. Calls follow the shape of the dose curve; as a rule, active = well fitted curve in the direction sought with a large enough effect; inconclusive = small, poorly fitted or top-dose-only effect, or another doubt; inactive = no such curve, though single readings can be large; an effect the other way counts as inactive or inconclusive. Potency is read from the fitted curve at half-maximal effect.

SMILES	Cruzain inh noDet	Cruzain Triton
COc1ccc(/C=C2/N=C(SCC(=O)Nc3cc(C)on3)N(c3ccccc3)C2=O)cc1	22%	3%
CCOc1ccc(-c2cn(-c3ccc(OC)cc3)c(SCC(=O)Nc3ccccc3Cl)n2)cc1	?	0%
CCCCCc1ccc(-c2ccc(C(=O)Oc3ccc(C(=O)OC)cc3)cc2)nc1	-4%	-1%
Cc1cc(C(F)(F)F)c(C#N)c(SCC(=O)Nc2nc3cc(Br)ccc3s2)n1	20µM*	-9%
Oc1ccc2ccccc2c1/C=N/Nc1nnc(-c2ncc[nH]2)c2ccccc12	25µM*	-14%
O=C(NC1CCCCC1)N1CCCC(c2nc3ccccc3[nH]2)C1 (stereo unspecified)	5µM*	?
CCOc1ccc2c(ccc(/C=C\c3cc(C)c4cccnc4c3O)[n+]2C)c1	0%	3.2µM*
CC(C)(C)C1CCc2oc3ccc(NS(=O)(=O)c4ccc(C(=O)O)cc4)cc3c2C1 (stereo unspecified)	?	-24%
Cc1ccc(C(=O)/C=C\C(=O)c2ccc(C)cc2)cc1	-21%	-9%
CCn1cc(C(=O)NCc2ccc(C)cc2)c(=O)c2cc(S(=O)(=O)N3CCCCCC3)ccc21	?	-3%
NC(=Nc1ccccc1)NC(=O)c1nc(Cl)c(N)nc1N	?	-12%
NNc1nc(-c2ccccc2)cc(-c2ccccc2O)n1	16µM*	-5%
CCOc1ccccc1C(=O)Nc1cccc(-c2nc3ccccc3s2)c1	-7%	-5%
OB(O)O	1%	0%
Clc1ccccc1CN1CCc2nc(N3CCN(c4ncccn4)CC3)ncc2C1	18%	-4%
O=C(NCc1ccccc1Cl)NCc1noc2ccccc12	-1%	-2%
CCc1ccc(N2C(=O)C(Cl)=C(N3CCOCC3)C2=O)cc1	-1%	-22%
O=C(NC(=S)Nc1nc2c(ccc3ccccc32)s1)c1cccs1	20µM*	-1%
O=C(NCCc1cn2ccsc2n1)C1CCCCC1	13µM*	-7%
COc1ccc2c(c1)CCc1c(C(=O)Nc3c(C)nn(Cc4ccc(C)cc4)c3C)noc1-2	-12%	-5%
C=CCSc1nnc(NC(=O)CSc2ccccn2)s1	-2%	1%
COc1ccc(C2CC(c3ccccc3)=NN2C(=O)COC(=O)c2cnc(Cl)c(Cl)c2)cc1 (stereo unspecified)	5µM*	-3%
CCCCc1sc(-c2c(C#N)c(N)nc3c2CCCCC3)cc1[N+](=O)[O-]	-4%	-6%
COc1ccc(-c2cc(C(=O)Nc3ccc(C)cc3)no2)cc1	20µM*	1%
Nc1nonc1-c1nc2ccccc2n1CC(=O)Nc1cccc(Cl)c1Cl	2%	-1%
SMILES	Cruzain inh noDet	Cruzain Triton
CCN(C(=O)Cn1c(=O)n(Cc2ccc3c(c2)OCO3)c(=O)c2ccc(C(=O)NC3CCCCC3)cc21)c1cccc(C)c1	32µM*	-3%
COc1ccc(CCNc2oc(/C=C/c3cc(OC)c(OC)c(OC)c3)nc2C#N)cc1OC	-16%	-8%
CCCN(CCC)CCCNC(=O)c1cc2c(=O)oc3ccc(C)cc3c2s1	-9%	-2%
Cc1ccccc1NC(=O)CSc1nc(-c2ccco2)nc2cc(=O)[nH]n12	15%	-5%
Cc1ccc(NC(=S)N2CCCC(c3nc4ccc(C)cc4[nH]3)C2)c(C)c1 (stereo unspecified)	-26%	?
COc1ccc(NC(=O)CSc2c(C(C)C)cnc3c2c(=O)n(C)c(=O)n3C)c(OC)c1	-5%	0%
O=C(NCc1ccco1)c1cccc(NC(=O)c2ccccc2)c1	7%	2%
COc1ccc(O)c(/C=N/NC(=O)c2ccc(OCc3cccc(Br)c3)cc2)c1	7.9µM*	-4%
Cc1ccc(CNC(=O)C(=O)Nc2c3c(nn2-c2ccccc2)CSC3)cc1	?	0%
Cc1ccc2[nH]c(=O)c(CN(Cc3nnnn3Cc3ccccc3)C3CCCC3)cc2c1	3%	-13%
COc1ccc(Nc2oc(-c3ccco3)nc2S(=O)(=O)c2ccc(F)cc2)cc1	25µM*	-25%
CCc1nnc(SCC(=O)N(C)c2ccccc2)c2cc3sccc3n12	1%	-1%
CCOC(=O)c1c(C)[nH]c(C(=O)CSc2ccc(Cl)cc2)c1C	?	4%
CCN1CCc2c(sc(NC(=S)NC(=O)c3ccccc3)c2C#N)C1	-11%	0%
Cc1ccc(NC(=O)Cc2coc3c(C)c(C)ccc23)c(C)c1	-21%	-4%
COc1cccc(N2CCN(CC(=O)Nc3nnc(-c4ccccc4)s3)CC2)c1	25µM*	-2%
